# Compounds with a hit are over-represented: about 5.9% of the library has one in this group of screens.
# KB-V1 cytotox = kills drug-selected multidrug resistant KB-V1 cells; KB-V1 MDR cells viability, CellTiter-Glo, 72 h; Potency, µM (highest dose often 46.1 µM), most hits filed as cytotoxic; 400,000 compounds, 3.4% hits; AID 1347076; further: nearly all actives have a fitted effect of over 60% in size
#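 Cells of the MDR subline KB-V1 are plated, dosed with compound at multiple concentrations, and incubated 72 h at 37 degrees C; CellTiter-Glo is then added and luminescence read after 10 min.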
# KB-3-1 cytotox = KB-3-1 parental cell cytotoxicity; KB-3-1 viability, CellTiter-Glo ATP luminescence, 72 h; Potency, µM (highest dose often 46.1 µM), actives largely listed as cytotoxic; 400,000 compounds, 1.4% hits; further: nearly all actives have a fitted effect of over 60% in size
#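 KB-3-1 parental drug-naive adenocarcinoma cells in DMEM/10% FBS, incubated 72 h at 37 C with pin-transferred compounds across a concentration series. Viability by CellTiter-Glo luminescence; concentration-response curves fitted after normalization.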
# HepG2 tox = kills HepG2 cells in TGF-b inhibitor counter-screen. 410,000 compounds, 0.76% hits. Potency, µM (doses to about 46.1 µM), actives largely listed as cytotoxic. HepG2 CAGA-GFP viability, ATP luminescence, 18 h. AID 588856
#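 CellTiter-Glo luminescence gave cytotoxicity after 18 hours at 37 degrees C. The cells were HepG2 CAGA-GFP in 1% FBS DMEM, stimulated with 500 pg/mL TGF-beta after compound addition. %Activity was normalised to no-cell wells (complete cell-killing) and DMSO (no toxicity), and curves were fitted and classified.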
# ATXN2 expr inh = inhibitors of ATXN2 expression; Potency, µM (highest dose often 57 µM), actives largely listed as inhibitors; 360,000 compounds, 0.72% hits; HEK-293 ATXN2-luciferase reporter, luminescence, 24 h; further: nearly all actives have a fitted effect of over 55% in size
#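 ATXN2-luciferase reporter cells (luciferase flanked by upstream and downstream ATXN2 gene portions) were treated 24 h at 37 °C with compounds at up to 57 uM. SteadyGlo luminescence gave expression; GF-AFC fluorescence gave viability.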
# ATXN viability = reduces viability in counter-screen for ATXN expression inhibitors; S2 cells (HEK-293 line with an ATXN2-luciferase reporter) viability, CellTiter-Fluor protease fluorescence, 24 h; Potency, µM (titrated, usually from 56.7 µM), usual class: cytotoxic; 400,000 compounds, 0.49% hits; AID 651635; further: nearly all actives have a fitted effect of over 40% in size
# TGFb inhibitor = TGF-b pathway inhibition | HepG2 CAGA-GFP TGF-b/SMAD3 reporter, GFP fluorescence, 18 h; TGF-beta stimulated, 500 pg/mL final | Potency, µM (highest dose often 46.1 µM), most hits filed as inhibitors | 410,000 compounds, 1.2% hits; further: nearly all actives have a fitted effect of over 65% in size
#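 First, reporter cells (HEPG2 CAGA-GFP) rested 2 h at 37 degrees C. Next, compounds were pinned in and TGF-beta added to 500 pg/mL final. After 18 h, GFP was imaged per cell and summed per well.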
# Numbers stand for hits; n = inactive; u = inconclusive; x = not tested or not shown. The call rests on the fitted dose curve; in most records, active means well fitted curve in the direction sought with a large enough effect; inconclusive means small, poorly fitted or top-dose-only effect, or another doubt; inactive means no such curve, though single readings can be large; an effect the other way counts as inactive or inconclusive.
SMILES,KB-V1 cytotox,KB-3-1 cytotox,HepG2 tox,ATXN2 expr inh,ATXN viability,TGFb inhibitor
COc1ccc(/C=N/Nc2cc(N3CCOCC3)ncn2)c(OC)c1,u,n,n,n,n,n
C=C(C)COc1ccc(-c2nc(N)ncc2-c2ccc(Br)cc2)c(O)c1,u,21µM,n,n,n,16µM
COC(=O)c1cnn(-c2ccc(C(=O)Nc3ccc(C(C)=O)cc3)cc2)c1N,n,n,n,n,n,n
COc1ccc(CNC(=O)CN(c2ccc(C)cc2)S(=O)(=O)c2c(C)n[nH]c2C)cc1,n,n,n,n,n,u
CCOC(=O)C1=C(Cn2cnc3ccccc32)NC(=O)NC1c1cc(C)ccc1C (stereo not given),u,n,n,u,32µM,u
Cc1ccc(C)c(CN2CCC3(CCC(CNC(=O)c4ccnn4C)O3)CC2)c1 (stereo not given),x,x,x,x,n,x
CCCCCCC(=O)N(O)C1CC(=O)N(c2ccc(Br)cc2)C1=O (stereo not given),n,n,n,n,n,u
COc1ccc2sc(-c3ccc(SC)cc3)c(-c3ccc(O)cc3)c2c1,u,u,12.6µM,22.4µM,u,u
CC(=O)C1=C(C)NC(SCC(=O)c2ccc(F)cc2)=C(C#N)C1CC(C)C (stereo not given),u,n,n,n,n,n
N#CC1=C(N)Oc2ccc3ccccc3c2C1c1cccnc1 (stereo not given),5.2µM,u,n,x,x,n
Cc1nc(C)n(CC(=O)N2CCOc3ccc(CN4CCN(C)C[C@@H]4c4ccccc4)cc3C2)n1,x,x,x,x,n,x
Cc1nnc(N/N=C/c2ccccc2F)n1N,n,n,n,n,n,n
CCOC(=O)c1ccc(COC(=O)c2ccc3c(c2)-c2ccccc2C3=O)cc1,15µM,n,n,n,n,n
COc1cc(NC(=O)c2cccs2)c(OC)cc1NC(=O)c1ccco1,u,n,n,n,n,n
Cc1ccccc1NC(=S)N=Nc1c(O)n(C)c2ccc(S(=O)(=O)N3CCOCC3)cc12,u,u,n,n,n,5.62µM
CCCCC(=O)NC(c1cccs1)c1cc(Cl)c2cccnc2c1O (stereo not given),u,u,n,x,n,n
COc1ccc(S(=O)(=O)N2CCC(c3nnnn3-c3ccccc3)CC2)cc1OC,u,u,n,u,n,n
CCOC(=O)c1ccc(CN(Cc2ccc(C)cc2)S(=O)(=O)c2cccc([N+](=O)[O-])c2)cc1,n,n,n,n,n,n
Nc1ccc2cc3ccc(N)cc3nc2c1,x,x,x,2.51µM,u,x
Cc1ccc(S(=O)(=O)N(CCO)Cc2cc3ccc(C)c(C)c3[nH]c2=O)cc1,16µM,n,n,n,n,n
Cc1oc(-c2cccc(Br)c2)nc1Cn1c(=O)cc(-c2ccccc2)c2c(C)nn(C)c21,n,n,n,n,n,n
O=C(Nc1cccc(C(F)(F)F)c1)Oc1ccc(Cl)c2cccnc12,n,u,14µM,u,n,7.1µM
COc1cccc(-c2sc3ccccc3c2-c2ccc(OCCN3CCCCC3)cc2)c1,u,u,n,u,x,n
CC(C)(C)c1csc(NC(=O)Cc2ccc(S(=O)(=O)N3CCOCC3)s2)n1,u,n,n,n,n,n
CCOC(=O)C(C)(C)N(Cc1cccc(C)c1)S(=O)(=O)c1cccc([N+](=O)[O-])c1,7.31µM,16.4µM,n,n,n,u
SMILES,KB-V1 cytotox,KB-3-1 cytotox,HepG2 tox,ATXN2 expr inh,ATXN viability,TGFb inhibitor
CNc1oc(-c2ccc(OCc3ccccc3)cc2)nc1C#N,23µM,n,n,n,n,n
Cc1cccc(N=N/C(=C\O)C(=O)c2cccs2)c1,25.9µM,n,n,u,u,u
O=C(Nc1ccc(N2CCN(C(=O)c3cccs3)CC2)c(Cl)c1)c1cccnc1,n,n,n,22.4µM,n,n
CC1CCN(c2nc3c(c(=O)n(C)c(=O)n3C)n2CCSc2nc3ccccc3s2)CC1,14.6µM,u,n,n,u,n
CCN(c1ccccc1)S(=O)(=O)c1ccc(NC(=O)c2cc(=O)c3ccc(C)c(C)c3o2)cc1,n,n,n,n,n,n
COc1ccc(/C=N/NC(=O)c2cccc([N+](=O)[O-])c2)c2ccccc12,n,n,n,18µM,u,n
CC(CCc1ccccc1)NC(=O)COc1ccc(S(=O)(=O)N2CCOCC2)cc1[N+](=O)[O-] (stereo not given),21µM,n,n,n,n,n
CCN(CC)C(=O)Cn1c(SCCOc2ccc(Cl)cc2)nc2ccccc21,n,n,n,n,u,u
CCC1Sc2ccccc2N(CC(=O)NCc2ccccc2OC)C1=O (stereo not given),21µM,n,n,n,n,n
CS(=O)(=O)c1ccc(C(=O)Nc2ccc(Cl)c(-c3ccccn3)c2)c(Cl)c1,x,x,x,n,x,x
O=C(NCc1ccccc1Cl)c1ccc(Cn2c(=O)c3cccn3c3cccnc32)cc1,x,x,n,x,x,n
C=CC(=O)Nc1ccc(Nc2nc(NC3CCC(N(C)C)CC3)nc3c2ncn3C(C)C)cc1 (stereo not given),n,1.03µM,n,u,1.78µM,0.631µM
CCn1cc(C(=O)NCc2ccco2)c(=O)c2cc(S(=O)(=O)N3CC(C)CC(C)C3)ccc21 (stereo not given),u,5.8µM,n,u,n,u
O=C(CSc1ccncc1)NCC1Cc2cccc(-c3cncnc3)c2O1 (stereo not given),x,x,x,x,n,x
CCSC(=O)N1c2ccc(OC)cc2C=CC1C#N (stereo not given),0.73µM,0.65µM,n,n,u,u
O=C(CSc1nc(-c2ccccc2)c(-c2ccccc2)[nH]1)NCCN1C(=O)CSC1=O,u,3.7µM,n,n,n,u
COc1cccc(C(CC(=O)Nc2cccc3ccccc23)NC(=O)c2ccccc2)c1 (stereo not given),5.8µM,n,n,u,u,n
O=C(CSc1nnc(Cc2cccs2)n1C1CCCCC1)N1CCCc2ccccc21,20.6µM,u,n,n,n,n
CCCNC(=O)c1cc2c(c(-c3cccc(-c4ccc(F)cc4)c3)n1)[C@H](CCO)N(S(=O)C(C)(C)C)C2 (stereo not given in full),u,u,n,u,u,u
C=CCC[C@H](Cc1ccc(F)cc1)C(=O)OC[C@H](Cc1c[nH]c2ccccc12)NC(=O)[C@H](CC=C)CC(=O)N[C@H](CO)Cc1ccccc1,n,n,n,n,u,n
N#Cc1ccc(Oc2ccc(-c3nc4ccccc4nc3-c3ccccc3)cc2)cc1C#N,21µM,n,n,n,n,n
CCOc1nc(NC(=O)NS(=O)(=O)Oc2ccc(Cl)cc2)nc(-c2ccccc2)n1,n,n,n,n,u,n
Cc1cccc(C2NC(=O)c3ccccc3N2)c1 (stereo not given),u,13µM,n,n,n,u
Cc1cc2c(c(-c3cnccn3)c1)OC(CNC(=O)c1cc(Cl)ccc1F)C2 (stereo not given),x,x,x,x,n,x
